Laboratory results: PubChem BioAssay AID485273 (Sanford-Burnham Center for Chemical Genomics, 2010)
Several values for one entry are separate records, joined by “and”; a condition that tells them apart may be missing. Identical values can stand only once. The campaign covered roughly 330,000 compounds. About 1,500 (0.45%) were called active. The full list was thinned out, with actives kept by preference. Unmarked numbers belong to inactive results. No stated cut-off is given here; in the data, active means inhibition above about 45% (passing the limit was not always enough); inconclusive means no clear call, values can overlap the other calls.

molecular target: Ubiquitin-conjugating enzyme E2 N (Homo sapiens) (UniProt P61088); assay: blockers of UBC13 ubiquitin chain synthesis – biochemical, TR-FRET, uHTS, primary screen (AID 485273); conditions: UBC13 polyubiquitin chain formation, at 20 µM, stronger effect = higher value
Sequence (P61088 whole entry, looked up): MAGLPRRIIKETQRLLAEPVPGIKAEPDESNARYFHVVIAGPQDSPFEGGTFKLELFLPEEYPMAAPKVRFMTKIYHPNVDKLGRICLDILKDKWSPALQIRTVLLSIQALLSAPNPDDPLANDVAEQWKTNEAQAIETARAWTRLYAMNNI

Compound	inhibition
C#CCOCCOCCOCCNc1nc(N2CCN(C(=O)[C@H](C(C)C)n3cc(CCO)nn3)CC2)nc(N2CCN(C(=O)[C@H](C(C)C)n3cc(CCO)nn3)CC2)n1	-11.8%
Cn1c(=O)c2c(-c3cccc(Br)c3)c(C#N)c(N)nc2n(C)c1=O	-5.6%
CC(=O)c1ccc(NC(=O)c2sc3nc4n(c(=O)c3c2C)CCCCC4)cc1	-6.8%
OCCn1c(-c2ccccc2)csc1=Nc1ccccc1	-10.7%
CCn1c(SCC(=O)Nc2cc(C)c(Cl)cc2OC)nnc1-c1ccco1	4.1%
NC[C@H](Cc1ccccc1)NCCc1cc(C(F)(F)F)cc(C(F)(F)F)c1	65.5% (active)
O=C(c1ccc(F)cc1)N1CCC(C(=O)N2CCN(S(=O)(=O)c3ccccc3Br)CC2)CC1	13.6%
Cc1ccccc1CN1C(=O)c2ccccc2Sc2ccc(C(=O)NCCCN3CCOCC3)cc21	15.4%
CC1CN(C(=O)CCC(=O)NCCCN2CCC(Cc3ccccc3)CC2)c2cc(Cl)ccc2O1 (stereo not drawn)	64.4% (active)
CCOC(=O)c1ccc(NC(=O)CCn2c(=O)oc3ccccc32)cc1	4.5%
O=C(N/N=C/c1ccccn1)c1ccc(S(=O)(=O)N2CCCCCC2)cc1	-2.2%
O=C(NNC(=S)Nc1ccccc1)c1cccc(S(=O)(=O)N2CCOCC2)c1	-21.6%
CCOC(=O)[C@@H]1[C@H]2COc3cc(OC)ccc3[C@H]2N2C(=O)N(c3ccc(F)cc3)C(=O)[C@]12C	53.6% (active)
COc1ccc2sc(-c3ccc(S(C)(=O)=O)cc3)c(-c3ccc(C(N)=O)cc3)c2c1	38.5%
CCOc1cc(S(=O)(=O)NC2CC(C)(C)NC(C)(C)C2)ccc1F	7.3%
Cc1ccc(NC(=O)c2sc3nc(N)c(C#N)cc3c2N)cc1	1%
CC(C)Nc1ccc(-n2nc3ccccc3[n+]2[O-])cc1	0.3%
CCN(CC(=O)NCc1cccs1)C(=O)c1ccc(OC)c(S(=O)(=O)N2CCOCC2)c1	-0.3%
COc1ccc(OC)c(-c2csc(NC(=O)C3=NNC(=O)CC3)n2)c1	-3.9%
CCCS(=O)(=O)Nc1c(C(=O)O)[nH]c2ccccc12	8.6%
C=CCn1c(Oc2ccc(C(=O)OC)cc2)nc2c1c(=O)n(C)c(=O)n2C	-13%
N[C@@H](Cc1ccccc1)C(=O)N1CCC(C(=O)NCC(=O)Nc2ccc(F)cc2)CC1	-7.5%
O=C(COC(=O)Cn1cnc2ccccc2c1=O)NCC12CC3CC(CC(C3)C1)C2	17.4%
COC(=O)c1cc(-c2cccs2)nc2ccccc12	45.2% (active)

Compound	inhibition
Cc1nnc(SC(C)C(=O)Nc2ccc(S(=O)(=O)NC3CCCCC3)cc2)s1 (stereo not drawn)	-0.1%
CC(C)(C)NC(=O)C(c1ccc(Cl)cc1)N(CCO)C(=O)c1snc(C(N)=O)c1N (stereo not drawn)	5.2%
COc1ccnc2c1c(=O)n(Cc1cccc(F)c1)c(=O)n2C	48.2% (active)
COc1ccccc1-c1sc2ccccc2c1-c1ccc(Br)nc1	21.7%
COc1cccc(NC(=O)CN(C)C(=O)c2cc(C3CC3)nn2-c2ccccc2)c1	-2.2%
C#CCNC(=O)C1=C[C@@H](c2ccccc2)[C@H](CCCO)[C@@H](OCC)O1	0.9%
O=C(Cn1c[n+](CC(=O)c2ccc([N+](=O)[O-])cc2)cn1)c1ccc([N+](=O)[O-])cc1	-18.4% and -8%
C#CCOCCOCCOCCNc1nc(N2CCN(C(=O)C([C@@H](C)O)n3cc([C@@H](N)CCCCN)nn3)CC2)nc(N2CCN(C(=O)[C@H](CCCCN)n3cc(CN)nn3)CC2)n1 (stereo partly drawn)	107% (active)
O=C1C(=O)N(c2ccccc2)c2ccccc21	-10.7%
C[C@@H](CN1CCC[C@H]1CN1C(N)=NC[C@@H]1Cc1ccccc1)N1C[C@@H](Cc2ccccc2)N(CCCC2CCCC2)C1=N	62.2% (active)
CC(C)NC(=O)C(=O)NCCCOC(C)C	-2.8%
Cc1ccc(C(=O)N/C(=C/c2ccc(-c3cccc([N+](=O)[O-])c3)o2)C(=O)NCCCN(C)C)cc1	57% (active)
CCOC(=O)N1CCN(C(=O)Cc2ccc(-n3c(=S)[nH]c4ccccc4c3=O)cc2)CC1	46.3% (active)
O=C(c1ccccc1)N1CCN(C(=O)c2cc3nc(-c4ccccc4)cc(C(F)(F)F)n3n2)CC1	2.2%
O=C(CCCCCN1C(=O)c2cccc3cccc(c23)C1=O)NCc1ccco1	57.4% (active)
CCCc1cc(=O)[nH]c2nnc(SCC(=O)Nc3nnc(SCC)s3)n12	-15.5%
Cc1cc([N+](=O)[O-])c(NC2CCCCC2)c([N+](=O)[O-])c1	-28.1%
Cc1cccc(-n2cnc(C(=O)NNC(=S)Nc3ccccc3)c2)n1	84.4% (active)
O=C1OC(OC(=O)c2ccccc2Br)C(N2CCOCC2)=C1Cl (stereo not drawn)	15.6%
O=c1c2c(ncn1Cc1ccccc1)nc1n2CCC1	1.8%
CC(C)(C)c1nnc(N/N=C/c2ccc(O)cc2)n(N)c1=O	-10.3%
C#CCOCCOCCOCCNc1nc(N2CCN(C(=O)[C@H](CCC(=O)O)n3cc(C(N)CO)nn3)CC2)nc(N2CCN(C(=O)[C@H](CCCCN)n3cc(C(N)[C@H](C)CC)nn3)CC2)n1 (stereo partly drawn)	5.8%
COc1ccc(-n2nc(C(=O)Nc3cc(OC)c(OC)c(OC)c3)c3ccccc3c2=O)c(OC)c1	21.2%
CCOC(=O)C1(CCOc2ccccc2)CCN(Cc2cc(OC)c(O)cc2Cl)CC1	12%
